This is a sample that favours compounds with a hit; in the whole collection about 3.1% have one here.
TexasRed fluor – counter-screen for TRb-SRC2 inhibitors: fluorescence interference | TRb/SRC2 Texas Red total fluorescence interference | Potency, µM (doses to about 106 µM), inactives show top-dose fluorescence change, negative = quenching | 0.29% of 280,000 active; active = well fitted curve in either direction with a large enough effect; inconclusive = small, poorly fitted or top-dose-only effect
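Human TRb ligand-binding domain at 0.6 uM with 20 nM Texas Red SRC2 peptide in Tris buffer containing 1 uM T3 and 5% DMSO, incubated with compound 5 h at ambient temperature. Total fluorescence (555/632 nm) calculated as parallel + 2 × perpendicular.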
Tau fibril ThT – blocks human tau fibril formation measured by thioflavin T | P10636 | recombinant tau K18 P301L, heparin-induced fibrillization, ThT fluorescence | Potency, µM (titrated, usually from 57.4 µM), for inactives: at the highest dose activity, negative = inhibition, usual class: inhibitors | 2.1% of 270,000 active | AID 1460; also: nearly all actives have a fitted effect of over 55% in size
Target sequence (P10636 561-689 P618L limits assumed): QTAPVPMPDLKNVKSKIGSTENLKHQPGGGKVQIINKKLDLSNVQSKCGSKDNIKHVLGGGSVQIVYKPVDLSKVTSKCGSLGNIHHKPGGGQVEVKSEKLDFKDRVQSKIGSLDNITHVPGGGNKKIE
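In this qHTS, human K18 P301L tau is incubated with compound and heparin for 6 hr at 37 C, and Thioflavin T fluorescence then reports fibril load.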
Tau FP inhib – inhibitors of human tau fibril formation. 0.39% of 280,000 active. AID 1468. P10636. Potency, µM (doses to about 57.7 µM), for inactives: top-dose activity, negative = inhibition, most hits filed as inhibitors. K18 P301L tau heparin fibrillization, Alexa594 FP, 6 h; also: nearly all actives have a fitted effect of over 55% in size
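K18 P301L tau (15 uM unlabeled/0.24 uM Alexa 594-labeled, final) + compound + heparin 20 uM final; 100 mM NaOAc pH 7; 6 hr 37 C; ThT 30 uM final added, 1 hr RT; FP ex 555/em 632 nm.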
RGS12 GoLoco inh – RGS12 GoLoco-Gai1 interaction inhibition; P63096; 0.44% of 230,000 active; Gai1:RGS12 GoLoco peptide FP, rhodamine, 10 min; Potency, µM (titrated, usually from 61.6 µM), for inactives: top-dose activity, negative = inhibition, actives largely listed as inhibitors; active = well fitted inhibition curve with a large enough effect, not every such curve was filed as active; inactive = no such curve, though single readings can be large or run the other way; also: nearly all actives have a fitted effect of over 30% in size
Target sequence (P63096 whole entry, looked up): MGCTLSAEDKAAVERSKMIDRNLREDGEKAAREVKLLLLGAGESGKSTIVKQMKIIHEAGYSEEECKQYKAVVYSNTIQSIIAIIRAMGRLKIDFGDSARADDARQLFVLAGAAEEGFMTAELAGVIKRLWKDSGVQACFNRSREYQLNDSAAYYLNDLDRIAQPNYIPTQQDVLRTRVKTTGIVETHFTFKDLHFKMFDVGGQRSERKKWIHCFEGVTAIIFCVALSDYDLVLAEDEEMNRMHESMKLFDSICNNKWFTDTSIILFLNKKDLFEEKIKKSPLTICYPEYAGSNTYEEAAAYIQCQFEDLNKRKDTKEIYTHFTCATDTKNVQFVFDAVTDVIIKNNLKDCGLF
Tau fluor counter – counter-screen for tau fibril formation inhibitors; 0.93% of 280,000 active; tau K18 P301L Alexa594 fluorescence, heparin fibrillization; AID 1463; Potency, µM (doses to about 57.7 µM), for the others: top-dose activity change, negative = decrease; also: nearly all actives have a fitted effect of over 55% in size
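Human tau K18 P301L (15 uM unlabeled, 0.24 uM Alexa 594-labeled) in 100 mM sodium acetate pH 7 with 20 uM heparin, 6 hr at 37 C. ThT 30 uM added, 1 hr ambient; Alexa 594 FP and total fluorescence read at 555/632 nm.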
TRb-SRC2 inh – disrupts binding of human TR beta to SRC2; P10828; 0.065% of 280,000 active; TRbeta-SRC2 peptide binding, fluorescence polarization; receptor liganded with 1 µM T3; AID 1469; Potency, µM (highest dose often 106 µM), without a hit: at the highest dose activity change, negative = inhibition, usual class: inhibitors;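 also: plate controls were bound peptide for no effect and peptide without receptor for full effect; nearly all actives have a fitted effect of over 50% in size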
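Read-out is fluorescence polarization (555 nm excitation, 632 nm emission) of a Texas Red SRC2 coactivator peptide; loss of signal reflects blocked binding to human TRb ligand-binding domain in the presence of 1 uM T3.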
* hit, by the source's call; u = inconclusive; x = no result shown; ! = not confirmed by another sample; [ ] = dose if it differs, or a comment. Unless noted, calls follow the shape of the dose curve; as a rule, active = well fitted curve in the direction sought with a large enough effect; inconclusive = small, poorly fitted or top-dose-only effect, or another doubt; inactive = no such curve, though single readings can be large; an effect the other way counts as inactive or inconclusive. Unless noted, % is scaled to controls: 0 for no effect and ±100 for the full control effect; potency is read from the fitted curve at half-maximal effect.

SMILES	TexasRed fluor	Tau fibril ThT	Tau FP inhib	RGS12 GoLoco inh	Tau fluor counter	TRb-SRC2 inh
CCOC(=O)c1ccc(CN(Cc2ccccc2)S(=O)(=O)c2ccc(C)cc2)cc1	-4%	10%	-3%	x	-2%	8%
COc1ccc(-c2nc(C#N)c(NCC3CCCO3)o2)cc1OC (stereo not drawn)	-5%	-16%	-2%	-14%	-16%	1%
C(=N/Nc1ccccn1)/c1cccnc1	x	x	x	-1%[14.2 µM]	x	x
Cc1nc(NC(=O)c2ccccc2)sc1-c1csc(Nc2ccc(Cl)cc2)n1	6%	5µM*	5%	17%	8.9µM*[quencher]	-1%
O=C(/C(=N/N=C/c1ccc(O)c(O)c1)c1ccccc1)c1ccccc1	-1%	u	-7%	6%	13µM*[quencher]	-6%
CC1=C(C(=O)N2CCOCC2)C(c2cc(C)cs2)NC(=O)N1 (stereo not drawn)	28µM*[fluorescent]	-15%	4%	5%	-4%	20µM*
CC(=O)Cn1cnc2c(sc3nc(C)cc(C)c32)c1=O	0%	-4%	3%	-3%	-3%	-2%
Nc1ccccc1N=c1ssnc1Cl	0%	22µM*	u	-29%	-30%	-3%
Cc1ccc(Nc2nnc(SCc3cc(=O)n4cc(C)ccc4n3)s2)cc1	-2%	u	3%	-4%	-9%	6%
COc1ccc(Nc2cc(C)nc(-n3nc(C)cc3C)n2)cc1Cl	-1%	u	u	x	u	-3%
CCOc1ccc(NC(=O)/C(C#N)=C\c2ccc(-c3ccc(Cl)cc3)o2)cc1	u	1.4µM*	-14%	x	-19%	-2%
O=C(O)/C=C\c1c2ccc(=O)c(O)c-2oc2c(O)c(O)ccc12	x	x	x	0.89µM*	x	x
N#Cc1ccc(NC(=O)Nc2ccc(Oc3ccc(NC(=O)Nc4ccc(C#N)cc4)cc3)cc2)cc1	-5%	u	u	0%	7.9µM*[quencher]	-1%
CCOC(=O)c1sc(-c2ccc(F)cc2)cc1NC(=O)Nc1ccccc1OC	0%	-11%	u	4%	-27%	2%
COc1cccc(CNCCO)c1OCc1ccc(Cl)cc1	0%	-3%	0%	7%	-2%	2%
CCOc1nc(NCCO)nc(NCCC2=CCCCC2)n1	1%	-7%	6%	-4%	-4%	-6%
CCCCN(CC)C(=O)c1nn(C)c2c1CSc1ccccc1-2	-1%	-7%	u	x	14µM*[quencher]	6%
Cc1ccccc1NC(=O)/C(=C/c1ccccc1)c1ccccc1	1%	u	-2%	-9%	-12%	3%
Cc1ccc(C(C(=O)NC2CCCCC2)N(Cc2ccco2)C(=O)Cc2c[nH]c3ccccc23)o1 (stereo not drawn)	-6%	u	8%	1%	u	-2%
COc1cc(C(c2c(C)[nH][nH]c2=O)c2c(C)[nH][nH]c2=O)ccc1OC(=O)c1ccccc1F	-1%	u	3%	x	-28%	-4%
O=C1C(=O)c2c(C(=O)c3ccccc3)coc2-c2ccccc21	-5%	2.5µM*	7.9µM*	6%	u	-10%
N#CC1(C#N)COC23CCCCC2C1(C#N)C(=N)O3 (stereo not drawn)	7%	2%	3%	0.89µM*	2%	-12%
COc1cc(OC)cc(C(=O)NNC(=O)c2ccccc2Br)c1	0%	8%	7%	7%	11%	1%
c1ccc(-c2cccc(N3CCCC4(CCNCC4)C3)c2)cc1	x	x	x	0%	x	x
COc1ccc2c(c1)Cc1sc(NC(=O)c3ccccc3C)nc1-2	0.0028µM*[quencher]	u	-11%	x	u	-12%
SMILES	TexasRed fluor	Tau fibril ThT	Tau FP inhib	RGS12 GoLoco inh	Tau fluor counter	TRb-SRC2 inh
O=C(CCN1C(=O)c2ccccc2S1(=O)=O)Nc1ccccc1	-1%	1%	7%	8%	9%	-4%
COc1ccc(/C=N/NC(=O)c2nn(-c3ccc(Cl)cc3)c(=O)c3c(N)scc23)cc1	-18%	10µM*	u	34%	u	-2%
Cn1c(N/N=C/c2c[nH]c3ccccc23)nc2ccccc21	-6%	4.5µM*	6%	1%	16µM*[quencher]	5%
CC(=O)Nc1sc(N/N=C\c2ccco2)nc1-c1cccs1	-9%	16µM*	u	6%	u	14%
Cc1[nH]c2ccccc2c1SCc1ccccc1	-3%	u	-5%	-4%	18µM*[quencher]	-6%
Nc1ccccc1C(=O)/C=C/c1ccc2c(c1)OCO2	3%	14µM*!	2%	3%	-22%	1%
Cc1ccccc1NCC(=O)N/N=C/c1c[nH]c2ccccc12	-11%	u	u	-20%	16µM*[quencher]	12%
CC(/C=C1\SC(=S)N(CC(=O)N2CCN(c3ccccc3)CC2)C1=O)=C\c1ccccc1	0%	u	2%	2%	-22%	0%
CCCCNc1nc(SC)nc2nc[nH]c12	x	x	x	3%[14.2 µM]	x	x
Cc1ccc(Nc2nc(-c3ccncc3)nc3ccccc23)cc1	-5%	-2%	-8%	4%	-20%	2%
COC(=O)CCC(=O)OC1(C)C(=O)C2=CN(C(CO)CO)C(c3ccc(OC)cc3)=CC2=C(Br)C1=O (stereo not drawn)	-4%[11.2 µM]	4µM*	u	16%[14.2 µM]	-21%[11.6 µM]	u
O=C(NCCc1ccccc1)c1cc(Sc2cccc(Cl)c2)nc2ccccc12	0%	-5%	-6%	x	-16%	-1%
Cc1cccc(NC(=O)C2CCCN2S(=O)(=O)c2ccc3nc(-c4ccccc4)[nH]c3c2)c1 (stereo not drawn)	-2%	1%	u	x	20µM*[quencher]	-6%
Cc1ccc(S(=O)(=O)/C(C#N)=C/c2c[nH]c3ccccc23)cc1	1%	u	13µM*	16%	10µM*[quencher]	3%
